{"source": "PubChem BioAssay AID493168", "about": "(National Center for Advancing Translational Sciences (NCATS), 2011)", "note": "Records with an inconclusive call do not appear. Where a call stands in place of a potency, no number is given. Activity calls are given as the source filed them. The call rests on the fitted dose curve; in most records, active means well fitted inhibition curve with a large enough effect; inconclusive means small, poorly fitted or top-dose-only effect, or effect the other way; inactive means flat fitted curve, though single readings scatter. Potency means the concentration at half of the fitted maximal effect.", "data": [{"biological_target": "Ubiquitin carboxyl-terminal hydrolase 2 (Homo sapiens) (UniProt O75604)", "sequence (O75604 whole entry, looked up)": "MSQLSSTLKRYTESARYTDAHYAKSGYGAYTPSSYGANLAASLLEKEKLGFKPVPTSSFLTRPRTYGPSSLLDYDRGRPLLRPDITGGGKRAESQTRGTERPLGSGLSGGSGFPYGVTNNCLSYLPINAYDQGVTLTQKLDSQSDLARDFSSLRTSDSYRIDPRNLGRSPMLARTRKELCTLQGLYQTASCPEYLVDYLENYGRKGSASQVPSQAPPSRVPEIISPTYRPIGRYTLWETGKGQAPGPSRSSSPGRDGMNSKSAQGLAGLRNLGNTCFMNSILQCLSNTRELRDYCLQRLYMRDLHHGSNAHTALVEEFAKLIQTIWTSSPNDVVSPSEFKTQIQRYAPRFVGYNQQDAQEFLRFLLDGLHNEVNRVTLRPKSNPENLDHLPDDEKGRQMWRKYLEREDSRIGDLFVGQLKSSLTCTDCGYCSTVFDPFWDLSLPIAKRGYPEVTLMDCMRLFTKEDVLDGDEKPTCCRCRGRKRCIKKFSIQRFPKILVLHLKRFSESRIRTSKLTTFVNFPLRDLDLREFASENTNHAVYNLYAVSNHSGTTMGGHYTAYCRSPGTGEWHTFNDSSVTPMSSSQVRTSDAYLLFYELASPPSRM", "experiment": "Confirmation Assay for Inhibitors of Ubiquitin-specific Protease USP2a Using CHOP2 as the Reporter; further: nearly all actives have a fitted effect of over 55% in size", "conditions": "USP2 core, Ub-CHOP2 coupled reporter fluorescence; series mostly up to 38.3 µM", "summary_of_the_method": "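Ub-CHOP2 cleavage coupled to reporter activation was read by fluorescence after 60 min at RT, with 25 nM final Ub-CHOP2 and substrate. Enzyme (10 nM final USP2 core) first sat 30 min with compound; data were normalized to NEM and fitted to concentration-response curves.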", "values": [{"smiles": "COC(=O)N/N=C\\c1cc(Br)ccc1OCc1ccccc1", "Potency": "inactive"}, {"smiles": "Nc1cc(N)nc(SCC(=O)N2CCCCC2)n1", "Potency": "inactive"}, {"smiles": "C=CC[C@H](CC(=O)N[C@H](CO)Cc1ccccc1)C(=O)N[C@@H](COC(=O)[C@@H](CC=C)CC(=O)OC(C)(C)C)Cc1c[nH]c2ccccc12", "Potency": "inactive"}, {"smiles": "CCc1cc2c(=O)c(-n3cnc4ccccc43)coc2cc1O", "Potency": "inactive"}, {"smiles": "O=C(COC(=O)/C=C/c1ccc(Cl)cc1)NC1CC1", "Potency": "inactive"}, {"smiles": "Cc1cccc(NC(=O)NCc2ccc3c(c2)cc(C)n3C)c1", "Potency": "inactive"}, {"smiles": "Cc1ccc(C(=O)c2coc3c2C(=O)C(=O)c2ccccc2-3)cc1", "Potency": "inactive"}, {"smiles": "O=C(CSCCO)Nc1cccc2ccccc12", "Potency": "inactive"}, {"smiles": "Clc1ccc2c(N/N=C/c3ccc(Br)cc3)ccnc2c1", "Potency": "13.1 µM (active)"}, {"smiles": "Cc1ccc(/C(O)=C/C(=O)C(=O)NNC(=O)C(O)(c2ccccc2)c2ccccc2)cc1", "Potency": "14.7 µM (active)"}, {"smiles": "CC(C)OCCCNC(=O)c1c(N)n(/N=C/c2ccccn2)c2nc3ccccc3nc12", "Potency": "inactive"}, {"smiles": "Cc1ccc(S(=O)(=O)Nc2cc(C)c(O)c(S(=O)(=O)c3ccc(C)cc3)c2)cc1", "Potency": "inactive"}, {"smiles": "COCCCNC(=O)C1CCN(c2nc(C)cc(C)n2)CC1", "Potency": "inactive"}, {"smiles": "Cc1ccc(NC(=O)CSc2nc(O)cc(=O)n2-c2ccc(C)cc2)cc1", "Potency": "inactive"}, {"smiles": "O=C(NCCCN1CCCC1=O)c1cccc(N2CCCC2=O)c1", "Potency": "inactive"}, {"smiles": "CNc1cccccc1=S", "Potency": "inactive"}, {"smiles": "COc1ccc(C(=O)Nc2ccc(N3CCCC3)cc2)cc1OC", "Potency": "inactive"}, {"smiles": "O=c1cc(CO)oc(CN2CCN(Cc3ccccc3)CC2)c1O", "Potency": "inactive"}, {"smiles": "Cc1ccc(SCC(=O)Nc2ccc(C(=O)Nc3ccc(O)cc3)cc2)cc1", "Potency": "inactive"}, {"smiles": "Cc1ccc(N(CC(=O)Nc2ccc(S(=O)(=O)N3CCOCC3)cc2)S(C)(=O)=O)cc1C", "Potency": "inactive"}, {"smiles": "CCn1c2ccccc2c2nc3ccccc3nc21", "Potency": "inactive"}, {"smiles": "O=[N+]([O-])c1c(NCCO)cc(N2CCN(Cc3ccc4c(c3)OCO4)CC2)c2nonc12", "Potency": "inactive"}, {"smiles": "CC1CCN(c2ccc3c(c2)S(=O)(=O)c2cccc(C(=O)NC4CC4)c2C3=O)CC1", "Potency": "inactive"}, {"smiles": "Cc1cc(C)n2nc(S(=O)(=O)NCCc3ccccc3)nc2n1", "Potency": "inactive"}, {"smiles": "O=C(CN1CCC(O)CC1)N1c2ccccc2C=Cc2ccccc21", "Potency": "inactive"}, {"smiles": "O=C(Nc1ccc(N2CCCC2)cc1)c1cccc(-c2cc3ccccc3oc2=O)c1", "Potency": "inactive"}, {"smiles": "COc1ccc(NC(=S)NC(=O)/C=C/c2ccco2)cc1", "Potency": "inactive"}, {"smiles": "CC(=O)c1ccc(Nc2ncnc3c2oc2ccccc23)cc1", "Potency": "inactive"}, {"smiles": "Cc1ccc(C(=O)NCc2ccc3c(c2)OCO3)cc1N1CCCC1=O", "Potency": "inactive"}, {"smiles": "COCc1cc(C)nc(SCC[N+](C)(C)CC(=O)Nc2cccc(C(F)(F)F)c2)c1C#N", "Potency": "inactive"}, {"smiles": "COC(=O)CCC/C=C1/SCC(NC(=O)c2ccccc2)C1=O", "note": "(centres undefined)", "Potency": "inactive"}, {"smiles": "O=C(COc1ccccc1)NCCSc1ccccc1", "Potency": "inactive"}, {"smiles": "O=C(Nc1cccc(C(F)(F)F)c1)/C(=C\\c1ccco1)NC(=O)c1cccs1", "Potency": "inactive"}, {"smiles": "O=C(OCc1nc2ccccc2[n+]([O-])c1C(=O)c1ccccc1)c1cccs1", "Potency": "inactive"}, {"smiles": "O=C(O)c1cc(N2N=C(C(F)(F)F)/C(=C/C=C/c3ccco3)C2=O)ccc1Cl", "Potency": "5.85 µM (active)"}, {"smiles": "N#CCc1ccc(NC(=O)/C=C/c2ccc([N+](=O)[O-])o2)cc1", "Potency": "inactive"}, {"smiles": "CCn1c(SCC(=O)NCCc2ccccc2)nnc1-c1cccs1", "Potency": "inactive"}, {"smiles": "CCOC(=O)c1c(NC(C)=O)sc2c1CCCNC2=O", "Potency": "inactive"}, {"smiles": "O=C(N/N=C/c1ccc(F)cc1)c1cc(-c2ccco2)nc2ccccc12", "Potency": "18.5 µM (active)"}]}]}
